Data from the supplement of paper PMC10849652.
Targets with a hit are over-represented here; the source holds about 7,900 in all. About 0.6% of all pairs of compound and target were hits.

Key:
Test in all cases: log2 fold change, soluble protein after heating vs DMSO (PISA); higher = thermal stabilisation; K562 cells, 10 uM, 30 min; active = over 0.2 and 3.5 SD of the protein, either way, in both replicates (recomputed)
[1] = compound: NC(=O)Nc1cc(-c2cccc(F)c2)sc1C(=O)N[C@H]1CCCNC1
Summary of the method: (§1)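 K562 cells at 2×10^6 cells/mL were exposed to 10 μM compound for 30 min, then aliquots were heated for 3 min across 48°C-58°C, pooled, and extracted in PBS containing 0.5% NP-40 at 4°C. The supernatant after 21,000xg for 90 min was taken as soluble protein and measured by TMTpro 16plex LC-MS/MS with channel sums equalised. Thermal stability is reported relative to control samples, with values from duplicates. Fold changes are given on a log2 scale.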

[2] = compound: NC(=O)c1cnc(N[C@@H]2CCCC[C@@H]2N)nc1Nc1cccc(-n2nccn2)c1
Summary of the method: as §1

[3] = compound: NC1(c2ccc(-c3nc4ccn5c(=O)[nH]nc5c4cc3-c3ccccc3)cc2)CCC1
Summary of the method: as §1

[4] = compound: NCC(=O)Nc1ccc(-n2nc(C(F)(F)F)cc2-c2ccc3c(ccc4ccccc43)c2)cc1
Summary of the method: as §1

entinostat = compound: Nc1ccccc1NC(=O)c1ccc(CNC(=O)OCc2cccnc2)cc1 [entinostat]
Summary of the method: as §1

vorinostat = compound: O=C(CCCCCCC(=O)Nc1ccccc1)NO [vorinostat]
Summary of the method: as §1

citarinostat = compound: O=C(CCCCCCNC(=O)c1cnc(N(c2ccccc2)c2ccccc2Cl)nc1)NO [citarinostat]
Summary of the method: as §1

silmitasertib = compound: O=C(O)c1ccc2c(c1)nc(Nc1cccc(Cl)c1)c1ccncc12 [silmitasertib]
Summary of the method: as §1

[5] = compound: O=C1NC(=O)C(c2cnc3ccccn23)=C1c1cn2c3c(cc(F)cc13)CN(C(=O)N1CCCCC1)CC2
Summary of the method: as §1

[6] = compound: c1cc(OCCN2CCCCC2)cc(-c2n[nH]c3ccc(-c4nnc[nH]4)cc23)c1
Summary of the method: as §1

entospletinib = compound: c1cn2cc(-c3ccc4cn[nH]c4c3)nc(Nc3ccc(N4CCOCC4)cc3)c2n1 [entospletinib]
Summary of the method: as §1

Measured: log2 fold change

CTSH (UniProt P09668)
inactive: [1] 0.012 | [2] 0.029 | [3] 0.032 | [4] 0.04 | entinostat -0.002 | vorinostat -0.01 | citarinostat -0.02 | silmitasertib 0.005 | [5] 0.022 | [6] 0.197 | entospletinib -0.021

DUS2 (UniProt Q9NX74)
UniProt Q9NX74, sequence (Q9NX74 whole entry, looked up): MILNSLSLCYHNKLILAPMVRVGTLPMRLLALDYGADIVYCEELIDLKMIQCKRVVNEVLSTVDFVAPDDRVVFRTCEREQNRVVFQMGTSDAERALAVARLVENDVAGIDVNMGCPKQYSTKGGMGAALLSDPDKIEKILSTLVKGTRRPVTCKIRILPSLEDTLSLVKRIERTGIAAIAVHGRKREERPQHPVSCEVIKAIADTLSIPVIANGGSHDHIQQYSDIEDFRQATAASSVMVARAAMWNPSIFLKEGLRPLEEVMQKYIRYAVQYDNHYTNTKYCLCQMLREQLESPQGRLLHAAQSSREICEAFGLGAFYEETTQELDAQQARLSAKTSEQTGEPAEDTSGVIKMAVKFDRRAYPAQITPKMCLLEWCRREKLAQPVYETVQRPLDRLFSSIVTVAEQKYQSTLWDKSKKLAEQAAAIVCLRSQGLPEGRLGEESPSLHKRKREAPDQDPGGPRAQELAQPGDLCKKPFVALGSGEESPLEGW
inactive: [1] 0.051 | [2] -0.066 | [3] -0.091 | [4] -0.004 | entinostat 0.008 | vorinostat 0.041 | citarinostat 0.124 | silmitasertib 0.092 | [6] 0.038 | entospletinib -0.063
active: [5] -0.424

FAAP100 (UniProt Q0VG06)
inactive: [1] 0.009 | [2] 0.039 | [3] -0.076 | [4] -0.031 | entinostat -0.05 | vorinostat 0.048 | citarinostat -0.012 | silmitasertib -0.051 | [5] 0.197 | [6] -0.053 | entospletinib 0.003

DNAJC7 (UniProt Q99615)
inactive: [1] -0.067 | [2] -0.029 | [3] -0.204 | [4] -0.071 | entinostat 0.05 | vorinostat 0.043 | citarinostat 0.071 | silmitasertib 0.001 | [5] -0.03 | [6] -0.001 | entospletinib -0.034

FAM3A (UniProt P98173)
inactive: [1] 0.022 | [2] -0.028 | [4] 0.006 | entinostat -0.097 | vorinostat -0.01 | citarinostat 0 | silmitasertib -0.015 | [5] 0.034 | [6] -0.028 | entospletinib 0.023
active: [3] -0.21

DPP8 (UniProt Q6V1X1)
UniProt Q6V1X1, sequence (Q6V1X1 whole entry, looked up): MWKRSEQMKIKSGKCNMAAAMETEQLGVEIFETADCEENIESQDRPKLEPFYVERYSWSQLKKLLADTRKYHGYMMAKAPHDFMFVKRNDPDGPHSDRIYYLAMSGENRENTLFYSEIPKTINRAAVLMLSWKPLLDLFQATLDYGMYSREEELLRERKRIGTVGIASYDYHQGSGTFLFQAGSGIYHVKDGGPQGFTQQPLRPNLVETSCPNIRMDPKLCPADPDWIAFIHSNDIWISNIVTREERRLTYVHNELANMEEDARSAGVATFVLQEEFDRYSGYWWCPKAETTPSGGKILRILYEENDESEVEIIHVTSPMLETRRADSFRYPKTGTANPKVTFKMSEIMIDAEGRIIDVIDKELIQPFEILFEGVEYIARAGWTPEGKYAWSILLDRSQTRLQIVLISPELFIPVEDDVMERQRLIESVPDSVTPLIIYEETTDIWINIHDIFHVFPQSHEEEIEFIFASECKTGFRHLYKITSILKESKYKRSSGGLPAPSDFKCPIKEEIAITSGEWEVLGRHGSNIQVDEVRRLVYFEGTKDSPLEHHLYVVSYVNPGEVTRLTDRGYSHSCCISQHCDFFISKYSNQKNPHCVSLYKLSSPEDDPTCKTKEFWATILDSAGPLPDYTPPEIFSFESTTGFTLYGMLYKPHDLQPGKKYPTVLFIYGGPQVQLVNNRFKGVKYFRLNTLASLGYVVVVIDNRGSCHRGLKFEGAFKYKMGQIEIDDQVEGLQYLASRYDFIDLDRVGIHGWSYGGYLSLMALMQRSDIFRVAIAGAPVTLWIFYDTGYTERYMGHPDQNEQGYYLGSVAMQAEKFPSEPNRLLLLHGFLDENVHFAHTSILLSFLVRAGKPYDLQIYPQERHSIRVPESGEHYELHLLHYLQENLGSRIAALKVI
inactive: [1] -0.243 | [2] -0.126 | [3] -0.04 | [4] -0.079 | entinostat -0.124 | vorinostat -0.021 | silmitasertib 0.063 | [5] -0.114 | [6] 0.219
active: citarinostat -0.325 | entospletinib -0.377

ERLIN1 (UniProt O75477)
inactive: [1] 0.083 | [2] -0.068 | [3] -0.066 | [4] -0.043 | entinostat 0.111 | vorinostat 0.074 | citarinostat -0.01 | silmitasertib -0.009 | [5] 0.084 | [6] -0.045 | entospletinib -0.049

CTSB (UniProt P07858)
inactive: [1] -0.013 | [2] -0.043 | [4] 0.005 | entinostat -0.047 | vorinostat 0.016 | citarinostat -0.015 | silmitasertib 0.002 | [5] -0.067 | [6] -0.07 | entospletinib 0.008
active: [3] -0.283

EEF1G isoform 2 (UniProt P26641)
UniProt P26641, sequence (P26641 whole entry, looked up): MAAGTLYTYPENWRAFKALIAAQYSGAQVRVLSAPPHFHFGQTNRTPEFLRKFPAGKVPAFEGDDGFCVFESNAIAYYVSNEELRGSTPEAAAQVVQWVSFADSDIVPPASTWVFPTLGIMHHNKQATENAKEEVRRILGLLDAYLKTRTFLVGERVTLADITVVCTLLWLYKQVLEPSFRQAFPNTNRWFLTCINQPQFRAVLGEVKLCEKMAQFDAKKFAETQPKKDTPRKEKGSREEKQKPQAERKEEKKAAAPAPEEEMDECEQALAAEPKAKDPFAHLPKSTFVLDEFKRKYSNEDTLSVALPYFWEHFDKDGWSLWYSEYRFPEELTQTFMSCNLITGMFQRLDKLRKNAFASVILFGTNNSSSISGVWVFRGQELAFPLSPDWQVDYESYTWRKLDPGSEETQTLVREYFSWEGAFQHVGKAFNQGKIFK
inactive: [1] -0.005 | [2] -0.039 | [3] -0.1 | [4] 0.011 | entinostat 0.036 | vorinostat 0.059 | citarinostat 0.035 | silmitasertib 0.014 | [5] 0.003 | [6] -0.046 | entospletinib -0.012

EGLN1 (UniProt Q9GZT9)
inactive: [1] 0.095 | [2] -0.016 | [3] -0.043 | [4] -0.029 | entinostat -0.009 | vorinostat 0.021 | citarinostat 0.034 | silmitasertib 0.024 | [5] 0.014 | [6] -0.178 | entospletinib 0

DLD (UniProt P09622)
UniProt P09622, sequence (P09622 whole entry, looked up): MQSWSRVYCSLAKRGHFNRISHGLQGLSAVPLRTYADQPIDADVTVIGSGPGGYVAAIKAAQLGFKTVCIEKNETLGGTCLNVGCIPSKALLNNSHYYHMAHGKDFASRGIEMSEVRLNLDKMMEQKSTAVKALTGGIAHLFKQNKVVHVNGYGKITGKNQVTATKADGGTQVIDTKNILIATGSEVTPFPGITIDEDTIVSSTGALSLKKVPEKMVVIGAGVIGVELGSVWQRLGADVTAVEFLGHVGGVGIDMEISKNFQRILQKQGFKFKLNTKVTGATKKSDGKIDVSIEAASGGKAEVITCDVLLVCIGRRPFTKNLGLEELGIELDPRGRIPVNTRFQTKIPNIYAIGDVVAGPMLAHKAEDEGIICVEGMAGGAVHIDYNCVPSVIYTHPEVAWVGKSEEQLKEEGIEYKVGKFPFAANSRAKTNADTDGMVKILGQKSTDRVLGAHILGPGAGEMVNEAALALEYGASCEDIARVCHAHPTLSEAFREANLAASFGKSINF
inactive: [1] 0.003 | [2] 0.007 | [3] -0.088 | [4] 0.033 | entinostat -0.013 | vorinostat -0.02 | citarinostat 0.011 | silmitasertib -0.042 | [5] -0.004 | [6] -0.093 | entospletinib 0.051

DHX40 (UniProt Q8IX18)
inactive: [1] -0.093 | [2] -0.036 | [3] -0.157 | [4] -0.042 | entinostat -0.004 | vorinostat -0.097 | citarinostat 0.081 | silmitasertib -0.027 | [5] -0.116 | [6] -0.04 | entospletinib -0.055

DDX5 (UniProt P17844)
UniProt P17844, sequence (P17844 whole entry, looked up): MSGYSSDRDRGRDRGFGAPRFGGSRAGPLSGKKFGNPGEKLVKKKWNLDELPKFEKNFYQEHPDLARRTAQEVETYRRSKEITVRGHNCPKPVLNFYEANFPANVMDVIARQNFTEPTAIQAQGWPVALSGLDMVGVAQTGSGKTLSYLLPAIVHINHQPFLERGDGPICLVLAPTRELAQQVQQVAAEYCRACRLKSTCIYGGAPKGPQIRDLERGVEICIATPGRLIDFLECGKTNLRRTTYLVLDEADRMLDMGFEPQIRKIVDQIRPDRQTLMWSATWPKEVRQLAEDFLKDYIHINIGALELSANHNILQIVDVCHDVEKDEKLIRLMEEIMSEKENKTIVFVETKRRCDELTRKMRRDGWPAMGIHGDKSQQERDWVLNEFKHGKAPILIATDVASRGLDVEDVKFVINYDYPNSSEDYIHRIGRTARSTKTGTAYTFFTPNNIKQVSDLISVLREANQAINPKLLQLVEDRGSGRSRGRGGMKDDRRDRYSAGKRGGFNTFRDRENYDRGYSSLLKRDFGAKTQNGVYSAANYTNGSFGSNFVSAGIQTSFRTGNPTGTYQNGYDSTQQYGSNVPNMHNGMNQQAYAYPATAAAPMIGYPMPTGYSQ
inactive: [1] -0.139 | [2] -0.032 | [3] -0.21 | [4] -0.135 | entinostat 0.067 | vorinostat 0.073 | citarinostat 0.072 | silmitasertib -0.088 | [5] -0.158 | [6] -0.039 | entospletinib -0.019

F5 (UniProt P12259)
inactive: [1] -0.095 | [2] -0.08 | [3] 0.048 | [4] -0.024 | entinostat -0.045 | vorinostat -0.016 | citarinostat -0.019 | silmitasertib 0.127 | [5] 0.084 | [6] 0.002 | entospletinib 0.133

EEF1D isoform 2 (UniProt P29692)
inactive: [1] -0.02 | [2] -0.06 | [3] -0.034 | [4] -0.105 | entinostat 0.018 | vorinostat -0.02 | citarinostat 0.017 | silmitasertib 0.108 | [5] -0.001 | [6] -0.067 | entospletinib 0.031

DUS3L (UniProt Q96G46)
inactive: [1] 0.113 | [2] -0.012 | [3] 0.194 | [4] 0.003 | entinostat 0.003 | vorinostat 0.093 | citarinostat 0.058 | silmitasertib 0.112 | [5] -0.176 | [6] -0.029 | entospletinib -0.086

DEGS1 (UniProt O15121)
UniProt O15121, sequence (O15121 whole entry, looked up): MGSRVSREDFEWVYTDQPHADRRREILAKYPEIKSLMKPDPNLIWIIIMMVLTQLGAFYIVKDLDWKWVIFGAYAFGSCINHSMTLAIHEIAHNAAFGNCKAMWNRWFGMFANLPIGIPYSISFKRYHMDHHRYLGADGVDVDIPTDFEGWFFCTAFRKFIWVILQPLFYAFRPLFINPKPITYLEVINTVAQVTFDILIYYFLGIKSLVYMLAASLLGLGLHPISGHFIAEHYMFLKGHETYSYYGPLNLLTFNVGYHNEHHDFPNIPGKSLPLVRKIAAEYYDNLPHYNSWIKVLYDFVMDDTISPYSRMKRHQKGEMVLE
inactive: [1] -0.101 | [2] 0.249 | [3] 0.086 | [4] -0.169 | entinostat -0.006 | vorinostat 0.077 | citarinostat 0.109 | silmitasertib -0.053 | [5] -0.003 | [6] -0.063 | entospletinib -0.03

EDC3 (UniProt Q96F86)
inactive: [1] -0.162 | [2] -0.229 | [3] -0.119 | [4] -0.075 | entinostat 0.07 | vorinostat 0.154 | citarinostat 0.042 | silmitasertib -0.047 | [5] -0.068 | [6] -0.152 | entospletinib -0.068

EVC2 (UniProt Q86UK5)
inactive: [1] -0.074 | [2] -0.129 | [3] 0.013 | [4] -0.268 | entinostat 0.004 | vorinostat -0.071 | citarinostat 0.024 | silmitasertib -0.042 | [5] 0.024 | [6] -0.114 | entospletinib -0.104

DYNC1I2 isoform 5 (UniProt Q13409)
UniProt Q13409, sequence (Q13409 whole entry, looked up): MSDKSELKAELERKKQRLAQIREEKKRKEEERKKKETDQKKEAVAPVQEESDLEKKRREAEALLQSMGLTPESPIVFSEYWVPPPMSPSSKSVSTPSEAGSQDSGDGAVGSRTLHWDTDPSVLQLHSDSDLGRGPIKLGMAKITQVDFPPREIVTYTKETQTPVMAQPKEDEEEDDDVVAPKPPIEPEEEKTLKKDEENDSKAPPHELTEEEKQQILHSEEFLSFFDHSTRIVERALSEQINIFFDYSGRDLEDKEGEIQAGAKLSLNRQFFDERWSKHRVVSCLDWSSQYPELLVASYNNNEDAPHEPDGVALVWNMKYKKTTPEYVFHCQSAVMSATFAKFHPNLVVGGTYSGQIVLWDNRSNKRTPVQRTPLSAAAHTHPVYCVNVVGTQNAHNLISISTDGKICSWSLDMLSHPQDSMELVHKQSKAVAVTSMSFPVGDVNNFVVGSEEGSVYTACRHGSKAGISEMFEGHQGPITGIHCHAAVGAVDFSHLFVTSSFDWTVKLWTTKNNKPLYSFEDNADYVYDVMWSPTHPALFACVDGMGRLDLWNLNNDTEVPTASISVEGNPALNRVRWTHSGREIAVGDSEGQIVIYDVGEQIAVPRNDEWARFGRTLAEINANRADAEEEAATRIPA
inactive: [1] -0.021 | [2] -0.016 | [3] -0.023 | [4] 0.059 | entinostat -0.018 | vorinostat -0.044 | citarinostat 0.015 | silmitasertib 0.004 | [5] -0.012 | [6] 0.004 | entospletinib 0.038

DBNL isoform 3 (UniProt Q9UJU6)
inactive: [1] 0.021 | [2] -0.022 | [3] -0.109 | [4] -0.061 | entinostat -0.003 | vorinostat -0.01 | citarinostat 0.063 | silmitasertib 0.058 | [5] 0.012 | [6] 0.007 | entospletinib -0.087

ETNK1 (UniProt Q9HBU6)
inactive: [2] 0.011 | [3] -0.144 | [4] -0.057 | entinostat 0.089 | vorinostat -0.01 | citarinostat 0.019 | silmitasertib 0.041 | [5] 0.208 | [6] -0.084 | entospletinib -0.008
active: [1] 0.25

FAM160B1 (UniProt Q5W0V3)
inactive: [1] 0.04 | [2] -0.038 | [4] -0.043 | entinostat 0.026 | vorinostat 0.139 | citarinostat 0.069 | silmitasertib -0.026 | [5] -0.064 | [6] 0 | entospletinib 0.008
active: [3] -0.211

EXTL2 (UniProt Q9UBQ6)
inactive: [1] -0.051 | [2] -0.033 | [3] -0.018 | [4] 0.039 | entinostat -0.01 | vorinostat 0.019 | citarinostat -0.044 | silmitasertib -0.011 | [5] 0.003 | [6] -0.223 | entospletinib 0.03

DNAJC1 (UniProt Q96KC8)
UniProt Q96KC8, sequence (Q96KC8 whole entry, looked up): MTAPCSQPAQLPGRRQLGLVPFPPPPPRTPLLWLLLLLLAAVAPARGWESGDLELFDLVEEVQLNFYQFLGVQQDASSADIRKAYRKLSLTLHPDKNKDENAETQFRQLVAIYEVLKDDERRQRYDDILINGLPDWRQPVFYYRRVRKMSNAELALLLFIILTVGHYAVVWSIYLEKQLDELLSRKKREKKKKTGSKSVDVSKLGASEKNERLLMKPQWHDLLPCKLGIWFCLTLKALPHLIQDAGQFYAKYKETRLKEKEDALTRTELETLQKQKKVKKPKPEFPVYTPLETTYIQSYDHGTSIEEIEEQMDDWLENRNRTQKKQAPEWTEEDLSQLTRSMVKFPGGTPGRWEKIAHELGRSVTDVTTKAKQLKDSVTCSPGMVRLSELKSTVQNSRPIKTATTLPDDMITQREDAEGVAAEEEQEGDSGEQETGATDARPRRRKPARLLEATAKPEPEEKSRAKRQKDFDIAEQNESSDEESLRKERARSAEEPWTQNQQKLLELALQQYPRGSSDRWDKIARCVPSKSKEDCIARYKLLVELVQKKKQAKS
inactive: [1] 0.013 | [2] -0.055 | [3] -0.082 | [4] -0.08 | entinostat 0.042 | vorinostat 0.106 | citarinostat 0.017 | silmitasertib 0.01 | [5] -0.016 | [6] -0.083 | entospletinib 0.015

DCAF10 (UniProt Q5QP82)
active: [6] 0.357
inactive: [1] -0.018 | [2] -0.02 | [3] 0.026 | [4] 0.033 | entinostat -0.021 | vorinostat -0.015 | citarinostat 0.08 | silmitasertib 0.122 | [5] -0.028 | entospletinib 0.307

FAM114A2 (UniProt Q9NRY5)
UniProt Q9NRY5, sequence (Q9NRY5 whole entry, looked up): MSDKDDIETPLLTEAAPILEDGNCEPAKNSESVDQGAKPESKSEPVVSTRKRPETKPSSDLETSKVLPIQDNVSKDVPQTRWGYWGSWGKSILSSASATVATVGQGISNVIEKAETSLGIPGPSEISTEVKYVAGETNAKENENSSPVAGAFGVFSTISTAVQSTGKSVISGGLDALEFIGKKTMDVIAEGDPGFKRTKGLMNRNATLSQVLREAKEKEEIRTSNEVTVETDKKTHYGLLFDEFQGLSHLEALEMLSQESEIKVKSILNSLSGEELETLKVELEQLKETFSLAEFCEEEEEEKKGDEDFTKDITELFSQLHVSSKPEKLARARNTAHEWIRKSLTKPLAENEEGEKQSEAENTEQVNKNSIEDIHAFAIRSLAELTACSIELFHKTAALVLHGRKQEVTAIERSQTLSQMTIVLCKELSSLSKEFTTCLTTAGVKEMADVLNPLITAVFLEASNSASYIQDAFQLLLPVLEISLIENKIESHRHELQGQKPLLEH
inactive: [1] 0.023 | [2] -0.089 | [3] -0.151 | [4] -0.062 | entinostat 0.051 | vorinostat 0.034 | citarinostat 0.05 | silmitasertib 0.02 | [5] -0.016 | [6] -0.013 | entospletinib -0.022

EXOC4 (UniProt Q96A65)
inactive: [1] 0.081 | [2] -0.216 | [3] -0.205 | [4] -0.051 | entinostat 0.078 | vorinostat 0.174 | citarinostat 0.16 | silmitasertib 0.091 | [5] 0.044 | [6] -0.094 | entospletinib -0.067
